# In PubChem BioAssay (EPA / NIEHS):
# Activity calls are given as the source filed them. The calls were made as follows: active = hit-call score of the fitted dose curve at least 0.9, where 1 is the maximum; inactive = score below 0.9.
# Assay: ATG_AP_2_CIS: Attagene CIS-FACTORIAL HepG2 Assay for human Activator Protein 2 (AP-2) (AID 2282932)
# Details: HepG2 AP-2 cis-reporter, Attagene transcription factor profiling; actives raise or lower the signal
# Outline: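 Multiplexed mRNA reporter assay in HepG2: cis-regulated units report endogenous factor activity after 24 h treatment. Fluorescence from capillary electrophoresis of RT-PCR products gives the signal, with DMSO as baseline.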
Structure (SMILES),AC50,outcome
CCCCCCCCCCCCOCCO,57.4 µM (active),–
Clc1sc(Cl)c(Cl)c1Cl,–,inactive
NC(N)=NC(=O)c1nc(Cl)c(N)nc1N,–,inactive
O=c1[nH]c(=O)n([C@H]2CCCO2)cc1F,–,inactive
CCC(O)CO (stereo unspecified),–,inactive
CO[Si](CCCn1c(=O)n(CCC[Si](OC)(OC)OC)c(=O)n(CCC[Si](OC)(OC)OC)c1=O)(OC)OC,–,inactive
Nc1cc(N)cc(C(=O)O)c1,–,inactive
CCCC(=O)OCCC(C)CCC=C(C)C (stereo unspecified),–,inactive
CC[Si](OC(C)=O)(OC(C)=O)OC(C)=O,–,inactive
O=S(=O)(O)NC1CCCCC1,–,inactive
CCCCCCCCC=O,–,inactive
CCCCOCCOCCSC#N,–,inactive
CCCCCCCCCCCCSC,–,inactive
CN1[C@@H]2CC(OC(=O)[C@H](CO)c3ccccc3)C[C@H]1[C@@H]1O[C@@H]12 (stereo partly specified),–,inactive
O=C(O)C[C@H](O)C[C@H](O)/C=C/c1c(C2CC2)nc2ccccc2c1-c1ccc(F)cc1,–,inactive
COc1cccc(OC)c1,–,inactive
CCC(=O)OCc1ccccc1,–,inactive
CC(=O)O[C@H](CC(=O)[O-])C[N+](C)(C)C,–,inactive
O=C=NC1CCC(CC2CCC(N=C=O)CC2)CC1 (stereo unspecified),–,inactive
O=c1cc(-c2ccccc2)oc2cc(O)cc(O)c12,–,inactive
OCCOc1cccc(OCCO)c1,–,inactive

# Assay: ATG_BRE_CIS: Attagene CIS-FACTORIAL HepG2 Assay for human Bone Morphogenetic Protein (BMP) Response Element (BRE) (AID 2282933)
# Details: HepG2 BMP response element reporter, Attagene transcription factor profiling; actives raise or lower the signal
# Outline: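 Read-out: reporter mRNA induction quantified by RT-PCR and capillary electrophoresis after 24 h chemical exposure of transfected HepG2 cells. Endogenous factor activity on the BMP response element; gain or loss fitted against DMSO baseline.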
Structure (SMILES),outcome,AC50
CO[Si](C)(OC)c1ccccc1,inactive,–
COc1ccc(OC)c(OC)c1,inactive,–
CN(C)CCOCCN(C)C,inactive,–
CCC/C=C/C=O,inactive,–
CC(=O)O[C@]1(C(C)=O)CC[C@H]2[C@@H]3C[C@H](C)C4=CC(=O)CC[C@]4(C)[C@H]3CC[C@@]21C,inactive,–
c1ccc2c(c1)c1cccc3ccc4cccc2c4c31,inactive,–
Cc1ccc(C=O)cc1,inactive,–
Cc1cccc(C)c1[N+](=O)[O-],inactive,–
COc1nc(C)nc(N)n1,inactive,–
CCCCCCCCCCCCOCCO,inactive,–
Clc1sc(Cl)c(Cl)c1Cl,inactive,–
NC(N)=NC(=O)c1nc(Cl)c(N)nc1N,inactive,–
O=c1[nH]c(=O)n([C@H]2CCCO2)cc1F,inactive,–
CCC(O)CO (stereo unspecified),inactive,–
CO[Si](CCCn1c(=O)n(CCC[Si](OC)(OC)OC)c(=O)n(CCC[Si](OC)(OC)OC)c1=O)(OC)OC,inactive,–
Nc1cc(N)cc(C(=O)O)c1,inactive,–
CCCC(=O)OCCC(C)CCC=C(C)C (stereo unspecified),inactive,–
CC[Si](OC(C)=O)(OC(C)=O)OC(C)=O,inactive,–

Structure (SMILES),outcome,AC50
O=S(=O)(O)NC1CCCCC1,inactive,–
CCCCCCCCC=O,inactive,–
CCCCOCCOCCSC#N,inactive,–
CCCCCCCCCCCCSC,inactive,–
CN1[C@@H]2CC(OC(=O)[C@H](CO)c3ccccc3)C[C@H]1[C@@H]1O[C@@H]12 (stereo partly specified),inactive,–
O=C(O)C[C@H](O)C[C@H](O)/C=C/c1c(C2CC2)nc2ccccc2c1-c1ccc(F)cc1,inactive,–
CCn1c2ccccc2c2cc(N)ccc21,–,100 µM (active)
COc1cccc(OC)c1,inactive,–
CCC(=O)OCc1ccccc1,inactive,–
O=[N+]([O-])c1ccc(C=Cc2ccc([N+](=O)[O-])cc2S(=O)(=O)O)c(S(=O)(=O)O)c1,inactive,–
CC(C)C1CCC(O)CC1 (stereo unspecified),inactive,–
CC(=O)O[C@H](CC(=O)[O-])C[N+](C)(C)C,inactive,–
C=C(C)C(=O)OCCOC(=O)CC(C)=O,inactive,–
O=C=NC1CCC(CC2CCC(N=C=O)CC2)CC1 (stereo unspecified),–,41.7 µM (active)
O=c1cc(-c2ccccc2)oc2cc(O)cc(O)c12,inactive,–
O=c1[nH]nnc2ccccc12,inactive,–
OCCOc1cccc(OCCO)c1,inactive,–
